Data from ChEMBL document CHEMBL3988442, “University of Dundee, Small-Polar-MMV Screening Library” (2021).
For some of these results: Results with a measured potency or affinity are listed apart.

What was measured:
Design in all cases: scale not given: direction of the effect not stated beside the values
[1] = biological target: Protein translocase subunit SecA (Escherichia coli (strain K12)) (UniProt P10408); assay: Assay to Identify E. coli SecA ATPase Inhibitors; type: functional; settings: 30 µM
Sequence of Protein translocase subunit SecA (Escherichia coli (strain K12)) (P10408 whole entry): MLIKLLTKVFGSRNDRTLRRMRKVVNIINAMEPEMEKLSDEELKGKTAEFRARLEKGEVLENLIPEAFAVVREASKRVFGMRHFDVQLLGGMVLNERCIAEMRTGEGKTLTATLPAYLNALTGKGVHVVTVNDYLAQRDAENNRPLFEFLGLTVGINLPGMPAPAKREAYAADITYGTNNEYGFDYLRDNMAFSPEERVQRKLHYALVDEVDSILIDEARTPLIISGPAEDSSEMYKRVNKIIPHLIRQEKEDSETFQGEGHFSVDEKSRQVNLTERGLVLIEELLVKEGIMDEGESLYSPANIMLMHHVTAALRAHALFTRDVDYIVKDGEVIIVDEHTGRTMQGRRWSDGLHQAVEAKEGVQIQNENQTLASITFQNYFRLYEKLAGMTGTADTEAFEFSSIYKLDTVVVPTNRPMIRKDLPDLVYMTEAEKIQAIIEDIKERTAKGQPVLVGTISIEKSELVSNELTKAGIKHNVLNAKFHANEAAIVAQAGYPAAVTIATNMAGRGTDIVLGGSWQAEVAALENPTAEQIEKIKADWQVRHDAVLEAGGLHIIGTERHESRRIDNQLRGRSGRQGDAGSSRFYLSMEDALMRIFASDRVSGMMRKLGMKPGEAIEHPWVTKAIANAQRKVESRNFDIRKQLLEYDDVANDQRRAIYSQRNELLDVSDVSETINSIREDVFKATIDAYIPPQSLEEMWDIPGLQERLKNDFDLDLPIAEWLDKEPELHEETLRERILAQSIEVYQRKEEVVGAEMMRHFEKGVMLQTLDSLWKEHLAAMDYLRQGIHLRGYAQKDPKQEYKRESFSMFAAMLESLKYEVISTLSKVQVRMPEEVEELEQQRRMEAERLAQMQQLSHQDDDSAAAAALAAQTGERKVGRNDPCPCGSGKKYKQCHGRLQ

[2] = biological target: T1, Ubiquitin-activating enzyme e1, putative (Leishmania donovani (strain BPK282A1)) (UniProt E9BSI1); assay: Leishmania donovani Ubiquitin Activating Enzyme (LdE1); type: functional; settings: 30 µM
T1 sequence (whole entry): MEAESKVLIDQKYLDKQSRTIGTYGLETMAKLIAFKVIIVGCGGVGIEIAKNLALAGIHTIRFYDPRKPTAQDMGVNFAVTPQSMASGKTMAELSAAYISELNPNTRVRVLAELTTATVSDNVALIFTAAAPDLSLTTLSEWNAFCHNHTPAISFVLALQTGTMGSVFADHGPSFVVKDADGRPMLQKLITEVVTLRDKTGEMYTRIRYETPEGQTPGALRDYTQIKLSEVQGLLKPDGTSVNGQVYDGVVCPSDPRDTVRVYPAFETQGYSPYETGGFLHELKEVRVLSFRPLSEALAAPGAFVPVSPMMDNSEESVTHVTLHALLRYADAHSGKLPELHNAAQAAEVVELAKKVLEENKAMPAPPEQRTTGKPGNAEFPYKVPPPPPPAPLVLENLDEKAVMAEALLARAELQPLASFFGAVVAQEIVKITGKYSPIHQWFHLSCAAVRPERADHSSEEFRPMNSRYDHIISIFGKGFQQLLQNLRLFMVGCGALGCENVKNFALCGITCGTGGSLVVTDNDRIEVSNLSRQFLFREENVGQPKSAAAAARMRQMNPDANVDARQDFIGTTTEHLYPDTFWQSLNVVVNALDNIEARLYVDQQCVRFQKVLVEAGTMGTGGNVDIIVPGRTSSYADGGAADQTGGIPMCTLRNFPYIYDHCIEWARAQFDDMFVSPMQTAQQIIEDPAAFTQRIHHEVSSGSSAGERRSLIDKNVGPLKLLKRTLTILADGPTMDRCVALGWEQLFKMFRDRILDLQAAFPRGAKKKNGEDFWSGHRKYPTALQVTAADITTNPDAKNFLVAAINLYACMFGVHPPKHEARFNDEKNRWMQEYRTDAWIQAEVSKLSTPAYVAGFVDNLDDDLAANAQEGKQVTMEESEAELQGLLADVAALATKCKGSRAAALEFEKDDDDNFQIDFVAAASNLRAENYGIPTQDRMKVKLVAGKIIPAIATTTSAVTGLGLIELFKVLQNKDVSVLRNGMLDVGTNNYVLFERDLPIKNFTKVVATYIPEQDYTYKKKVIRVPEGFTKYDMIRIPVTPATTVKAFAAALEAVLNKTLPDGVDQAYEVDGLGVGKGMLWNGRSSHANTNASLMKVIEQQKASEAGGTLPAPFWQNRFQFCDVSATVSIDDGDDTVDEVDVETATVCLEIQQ

[3] = biological target: AMP-activated protein kinase, AMPK (Homo sapiens) (UniProt P54646+O43741+P54619+Q9UGJ0+Q9Y478+Q13131+Q9UGI9); assay: AMP-dependent Kinase enzyme assay. An in vitro enzyme assay that detects ADP turnover that is directly proportional to AMPK activity. This uses naive AMPK that is activated during the assay with MK-8722; type: functional; settings: 30 µM
[4] = biological target: Sialic acid-binding Ig-like lectin 9 (Homo sapiens) (UniProt Q9Y336); assay: Hs-Siglec9 ALPHAscreen SOP 20170721; settings: 10 µM
Sequence of Sialic acid-binding Ig-like lectin 9 (Homo sapiens) (Q9Y336 whole entry): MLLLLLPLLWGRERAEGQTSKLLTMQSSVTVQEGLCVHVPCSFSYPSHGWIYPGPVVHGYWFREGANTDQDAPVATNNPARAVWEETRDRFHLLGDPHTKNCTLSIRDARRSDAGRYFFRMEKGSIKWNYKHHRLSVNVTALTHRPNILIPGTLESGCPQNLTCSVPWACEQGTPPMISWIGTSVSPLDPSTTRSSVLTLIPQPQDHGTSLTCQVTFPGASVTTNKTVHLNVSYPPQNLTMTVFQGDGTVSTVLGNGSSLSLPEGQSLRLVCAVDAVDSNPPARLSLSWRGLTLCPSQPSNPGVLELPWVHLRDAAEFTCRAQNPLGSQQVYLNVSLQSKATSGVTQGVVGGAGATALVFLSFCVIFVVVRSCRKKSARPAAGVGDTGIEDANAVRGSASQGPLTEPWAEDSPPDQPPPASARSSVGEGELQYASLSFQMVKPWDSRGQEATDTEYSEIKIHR

Trypanosoma cruzi = assay: Trypanosoma cruzi phosphomannomutase and mannose-1-phosphate guanylyltransferase assay; type: functional; settings: 10 µM
[5] = biological target: T2, Arginase-2, mitochondrial (Homo sapiens) (UniProt P78540); assay: in vitro enzyme assay to detect the production of urea directly proportional to the activity of Arginase II; type: functional; settings: 33.3 µM; also: in the data most compounds retested in dose-response had high values
T2 sequence (whole entry): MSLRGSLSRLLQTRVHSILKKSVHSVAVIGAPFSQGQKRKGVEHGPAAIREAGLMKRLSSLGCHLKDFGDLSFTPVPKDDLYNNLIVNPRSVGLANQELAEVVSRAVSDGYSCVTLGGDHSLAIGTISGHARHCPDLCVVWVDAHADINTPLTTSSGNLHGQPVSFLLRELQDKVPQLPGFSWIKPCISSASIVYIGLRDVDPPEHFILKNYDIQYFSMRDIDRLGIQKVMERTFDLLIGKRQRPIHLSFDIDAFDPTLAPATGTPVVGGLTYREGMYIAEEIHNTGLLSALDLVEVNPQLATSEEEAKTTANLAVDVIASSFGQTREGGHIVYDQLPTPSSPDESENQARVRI

[6] = biological target: T3, Proteasome subunit beta (Trypanosoma cruzi) (UniProt O96673); assay: Trypanosoma cruzi proteasome chymotrypsin-like activity (TcProtChymo) assay.; also: in the data most compounds retested in dose-response had high values; type: functional; settings: 9.37 µM
T3 sequence (whole entry): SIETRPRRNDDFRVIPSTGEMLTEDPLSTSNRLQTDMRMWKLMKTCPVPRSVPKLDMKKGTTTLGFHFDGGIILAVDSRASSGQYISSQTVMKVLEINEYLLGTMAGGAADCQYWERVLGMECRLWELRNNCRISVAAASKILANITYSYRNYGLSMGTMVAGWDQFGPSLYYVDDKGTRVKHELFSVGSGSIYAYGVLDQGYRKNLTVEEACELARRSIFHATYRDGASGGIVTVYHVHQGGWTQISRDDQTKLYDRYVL

Homo sapiens = organism: Homo sapiens; assay: To identify inhibition of the IFN signalling (Jak-Stat) pathway via expression of an eGFP reporter gene under the control of an IFN-stimulated response element (ISRE) containing MxA promoter.; type: functional; settings: 30 µM
[7] = biological target: T4, Tyrosyl-tRNA synthetase, putative (Trypanosoma cruzi (strain CL Brener)) (UniProt Q4DSP6); assay: Trypanosoma cruzi tyrosyl tRNA synthetase (TcYRS) _High Tyrosine SOP; type: functional; settings: 30 µM; also: in the data most compounds retested in dose-response had high values
T4 sequence (whole entry): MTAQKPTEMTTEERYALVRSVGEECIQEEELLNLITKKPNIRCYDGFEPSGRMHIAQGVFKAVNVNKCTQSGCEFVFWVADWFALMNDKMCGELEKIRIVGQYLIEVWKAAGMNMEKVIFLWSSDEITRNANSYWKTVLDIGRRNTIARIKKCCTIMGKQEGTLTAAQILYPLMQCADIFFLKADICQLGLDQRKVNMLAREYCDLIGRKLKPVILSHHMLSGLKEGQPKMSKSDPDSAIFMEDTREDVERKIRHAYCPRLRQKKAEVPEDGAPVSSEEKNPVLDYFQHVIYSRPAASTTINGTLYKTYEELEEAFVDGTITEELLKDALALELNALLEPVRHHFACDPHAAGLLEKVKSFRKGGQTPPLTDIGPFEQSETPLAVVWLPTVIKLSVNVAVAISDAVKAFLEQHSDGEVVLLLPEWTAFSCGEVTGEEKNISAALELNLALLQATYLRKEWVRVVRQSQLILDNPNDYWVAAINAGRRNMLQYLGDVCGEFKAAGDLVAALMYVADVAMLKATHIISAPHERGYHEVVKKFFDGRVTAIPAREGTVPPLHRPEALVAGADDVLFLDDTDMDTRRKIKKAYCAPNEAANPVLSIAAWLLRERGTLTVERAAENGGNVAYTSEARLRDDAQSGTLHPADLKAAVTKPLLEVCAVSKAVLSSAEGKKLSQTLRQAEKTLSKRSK

[8] = biological target: T4, Tyrosyl-tRNA synthetase, putative (Trypanosoma cruzi (strain CL Brener)); assay: Trypanosoma cruzi tyrosyl tRNA synthetase (TcYRS) SOP; type: functional; settings: 30 µM
[9] = biological target: Chromo domain-containing protein 1 (Saccharomyces cerevisiae (strain ATCC 204508 / S288c) (Baker's yeast)) (UniProt P32657); assay: ScCHD-1 Enzyme Inhibition Assay; type: functional; settings: 30 µM; also: in the data most compounds retested in dose-response had high values
Sequence of Chromo domain-containing protein 1 (Saccharomyces cerevisiae (strain ATCC 204508 / S288c) (Baker's yeast)) (P32657 whole entry, the tested form may be a part): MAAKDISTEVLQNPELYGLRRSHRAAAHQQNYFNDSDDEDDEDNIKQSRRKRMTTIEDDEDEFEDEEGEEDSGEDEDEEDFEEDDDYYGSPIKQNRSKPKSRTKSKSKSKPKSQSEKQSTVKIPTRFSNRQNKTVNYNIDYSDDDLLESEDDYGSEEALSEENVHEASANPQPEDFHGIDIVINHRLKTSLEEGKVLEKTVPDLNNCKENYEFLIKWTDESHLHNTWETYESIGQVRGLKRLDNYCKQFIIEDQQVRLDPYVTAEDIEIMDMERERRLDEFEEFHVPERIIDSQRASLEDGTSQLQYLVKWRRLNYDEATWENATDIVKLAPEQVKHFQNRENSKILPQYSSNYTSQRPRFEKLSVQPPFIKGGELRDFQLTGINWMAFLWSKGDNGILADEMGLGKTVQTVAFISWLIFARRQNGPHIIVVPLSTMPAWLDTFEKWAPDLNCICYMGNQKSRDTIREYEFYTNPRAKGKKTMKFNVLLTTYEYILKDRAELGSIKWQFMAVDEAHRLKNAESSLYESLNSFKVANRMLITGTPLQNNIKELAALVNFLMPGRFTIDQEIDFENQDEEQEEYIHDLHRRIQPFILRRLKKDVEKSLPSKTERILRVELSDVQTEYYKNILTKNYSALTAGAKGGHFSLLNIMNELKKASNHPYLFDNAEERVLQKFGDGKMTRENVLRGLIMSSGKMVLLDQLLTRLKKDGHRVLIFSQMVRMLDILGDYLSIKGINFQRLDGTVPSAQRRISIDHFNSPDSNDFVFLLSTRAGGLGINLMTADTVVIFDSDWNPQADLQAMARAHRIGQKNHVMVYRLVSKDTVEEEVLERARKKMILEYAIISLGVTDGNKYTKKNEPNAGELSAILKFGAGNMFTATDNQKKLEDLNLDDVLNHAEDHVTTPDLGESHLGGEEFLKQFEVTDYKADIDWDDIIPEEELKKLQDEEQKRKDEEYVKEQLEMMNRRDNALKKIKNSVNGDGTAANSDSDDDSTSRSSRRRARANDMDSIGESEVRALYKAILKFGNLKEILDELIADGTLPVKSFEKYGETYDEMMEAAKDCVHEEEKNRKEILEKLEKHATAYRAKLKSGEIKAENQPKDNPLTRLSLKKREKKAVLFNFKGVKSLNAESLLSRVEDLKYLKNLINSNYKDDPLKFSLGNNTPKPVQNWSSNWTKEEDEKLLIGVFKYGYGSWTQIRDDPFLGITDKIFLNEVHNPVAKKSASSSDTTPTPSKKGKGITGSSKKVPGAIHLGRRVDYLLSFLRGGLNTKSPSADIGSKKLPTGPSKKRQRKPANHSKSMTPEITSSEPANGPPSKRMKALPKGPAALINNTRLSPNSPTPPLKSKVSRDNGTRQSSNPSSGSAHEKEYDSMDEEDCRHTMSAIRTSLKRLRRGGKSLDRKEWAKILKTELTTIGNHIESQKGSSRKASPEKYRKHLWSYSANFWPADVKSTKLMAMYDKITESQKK

Row | SMILES | Percent Effect [1] | Percent Effect [2] | Percent Effect [3] | Percent Effect [4] | Percent Effect (Trypanosoma cruzi) | Percent Effect [5] | Percent Effect [6] | Percent Effect (Homo sapiens) | Percent Effect [7] | Percent Effect [8] | Percent Effect [9]
1 | CCN(Cc1nc2c(cnn2C)c(=O)[nH]1)c1ccc(OC)c(OC)c1 | -2.86% | 24.1% | 14.9% | -0.321% | 0.513% | -2.8% | 23.3% | 27% | 9.38% | 20.2% | -22.5%
2 | COC(=O)CNC(=O)CSCc1nc(O)c2c(C)c(C)sc2n1 | -1.31% | -6.67% | 14.7% | 4.89% | -3.93% | 3.7% | 9.8% | -3.69% | 3.17% | 0% | -4.91%
3 | O=C(NCCOc1ncc(Cl)cc1Cl)c1ccncc1 | -9.07% | 0% | 3.95% | 4.2% | -5.27% | -1.67% | 9.72% | 14.8% | 7.92% | 8.54% | -3.07%
4 | Cc1nc(C2CCCN(C(=O)c3scnc3C)C2)no1 (stereo not given) | -3.05% | 6.94% | -13.5% | 8.6% | 4.76% | 1.77% | 14.2% | -0.897% | -1.05% | 2.56% | -2.17%
5 | CC(C)(C)c1cc(CN2CC[C@@H](NC(=O)c3cccnc3)[C@H](O)C2)n[nH]1 | -3.5% | 1.39% | -10.7% | 10.3% | 4.37% | 17.7% | 6.49% | 15.6% | 3.16% | 12.8% | -6.81%
6 | CC(OCC1CC1)C(=O)N1CCCN(Cc2cnn(C)c2)CC1 (stereo not given) | 1.55% | 31.6% | -0.358% | -2.42% | -1.95% | -9.25% | 21.6% | 6.99% | 5.21% | 17.7% | -21.4%
7 | Cc1oc(C(=O)O)cc1S(=O)(=O)Nc1c(F)cccc1-n1cccn1 | -5.09% | 0% | -0.737% | 4.46% | 7.5% | 0% | 11% | 7.88% | 2.73% | 6.17% | -3.81%
8 | Cc1oc(C(=O)O)cc1S(=O)(=O)Nc1cc(Cl)ccc1F | -4.85% | 5.2% | -3.17% | 6.3% | 0.374% | -1.42% | -6.59% | 2.33% | 3.88% | 2.44% | -4.3%
9 | COc1ccc(F)cc1C(C(=O)O)N1CCSCC1 (stereo not given) | -2.63% | 8.11% | -2.63% | 20.8% | 1.66% | 18.6% | 6.95% | -10% | 8.6% | 18.5% | -1.27%
10 | O=C(NCC1CCOC1)c1csc(-c2ccco2)n1 (stereo not given) | -2.71% | 13% | -3.93% | -0.826% | 5.24% | -1.07% | 13.8% | 13.5% | 7.77% | 21.9% | -8.51%
11 | Cc1cc(CN2CCN(C(=O)NC(C)c3cccnc3)CC2)on1 (stereo not given) | -2.66% | 13.2% | -2.63% | 3.25% | 8.08% | 1.92% | 10.7% | 2.49% | -0.49% | 19.5% | -6.79%
12 | O=C1CCCN1Cc1ncn2c1CN(C(=O)c1cccc(F)c1)CCC2 | -0.833% | 16.2% | -2.98% | 12% | 3.42% | 20.6% | 13.3% | 17.8% | 8.6% | 16.1% | -12.8%
13 | CN(C(=O)c1ccccc1Cl)C1CCN(c2ccccn2)CC1 | -6.46% | 23.4% | -2.17% | -1.36% | 6.95% | -2.32% | 12.7% | 9.9% | 7.62% | 23.5% | -2.92%
14 | Cc1nc(C)n(CC2CCCN2CCCc2ccccc2)n1 (stereo not given) | -1.6% | -11% | -0.4% | 3.43% | 1.96% | 1.82% | 7.1% | -8.87% | 8.6% | 5% | -1.02%
15 | Cc1nn(C)c(C)c1C1CCCN1Cc1noc(C2CC2)n1 (stereo not given) | 2% | 15.8% | -5.38% | -11.5% | -8.87% | 3.96% | 15.5% | 8.86% | 8.37% | 6.17% | -6.57%
16 | CCS(=O)(=O)N1CCC(c2nnc(CN3CCCC3)n2C2CC2)CC1 | -1.74% | 8% | -4.77% | 9.36% | 2.82% | 12.5% | 3.49% | 19.7% | 7.1% | 16.1% | -7.31%
17 | O=C(CCOc1cccc(F)c1)N1CCCC(n2cncn2)C1 (stereo not given) | -2.79% | 1.27% | 7.42% | 3.23% | -1.95% | 4.95% | 6% | 2.52% | 2.08% | 7.59% | -10.2%
18 | CC(NC(=O)CSCC(=O)Nc1ccccc1)c1ccccc1 (stereo not given) | -1.97% | 2.63% | -2% | -3.2% | -0.654% | 1.08% | -0.761% | -13.7% | 3.45% | 3.7% | 8.03%
19 | CCn1cc(NC(=O)C2CCN(CC(=O)N3CCOCC3)CC2)cn1 | -3.94% | 10.5% | -3.09% | 3.27% | -4.01% | 1.8% | 3.98% | 3.5% | 2.46% | 11.1% | 4.1%
20 | c1cnnc(NCC2CN(Cc3cccc4c3OCCO4)CCO2)c1 (stereo not given) | -3.5% | 5.2% | 2.26% | 4.61% | 9.55% | -2.13% | 1.18% | 18.6% | 10.7% | 24.4% | -7.39%
